Measured values from PubChem BioAssay (Tox21).
Calls of active or inactive are those of the source. Calls come from the whole dose curve; as a rule, active = well fitted activation curve with a large enough effect in the repeat runs; inconclusive = weak or mixed curves; inactive = flat fitted curve, though single readings scatter.

Assay: A CellTox Green Cytotoxicity Assay to monitor cytotoxicity in HepG2 cells - 0 hour (AID 1224882); note: nearly all actives have a fitted effect of over 35% in size
Conditions: CellTox Green fluorescence; series mostly up to 76.8 µM; cytotoxicity: at the top concentration
In short: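 Nonlytic assay: viable cells exclude the dye, so fluorescence scales with cell death. HepG2 at 600 cells/well, compounds added after 5 h, signal read across 40 h.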
% is set by controls: 0 for no effect and ±100 for the full control effect.

| Structure (SMILES) | cytotoxicity |
| --- | --- |
| CN1Cc2cc(C(=O)N3CCC(C4CCNCC4)CC3)ccc2NC(CC(=O)O)C1=O (stereo not drawn) | -7.2% [at 35.3 µM] (inactive) |
| CC(=O)NO | -0.511% [at 35.3 µM] (inactive) |
| CC(=O)[O][Al][O]C(C)=O | -0.986% (inactive) |
| Cc1nn(C)c(Oc2ccccc2)c1/C=N/OCc1ccc(C(=O)OC(C)(C)C)cc1 | -7.27% (inactive) |
| O=C1OC(CN2CCOCC2)CN1/N=C/c1ccc([N+](=O)[O-])o1 (stereo not drawn) | 0.357% [at 35.3 µM] (inactive) |
| COCCCN1CCC(NC(=O)c2cc(Cl)c(N)c3c2OCC3)CC1 | -6.49% [at 35.3 µM] (inactive) |
| C1CCCNCCC1 | -1.96% (inactive) |
| CCC(Cl)CCC(Cl)C(Cl)CC(Cl)C(Cl)C(Cl)CCl (stereo not drawn) | 2.1% (inactive) |
| CCCCC(CC)COC(=O)COc1ccc(Cl)cc1Cl (stereo not drawn) | 0.841% (inactive) |
| CCC(C)O (stereo not drawn) | 1.39% (inactive) |
| C[C@@H](c1ncncc1F)C(O)(Cn1cncn1)c1ccc(F)cc1F (stereo partly drawn) | -13.3% [at 35.3 µM] (inactive) |
| CC(C)(C)OCC1CO1 (stereo not drawn) | -0.688% (inactive) |
| COS(=O)(=O)C(F)(F)F | 1.1% (inactive) |
| C[Si](C)(CCCN)O[Si](C)(C)CCCN | -4.4% (inactive) |
| O=C1OC(=O)C2C3C=CC(C3)C12 (stereo not drawn) | -6.88% (inactive) |
| CC(C)(C)Cl | 0.0654% (inactive) |
| Cc1ccc(C(C)OC(=O)C2(C)CCC(C(=O)O)C2(C)C)cc1 (stereo not drawn) | -0.733% [at 35.3 µM] (inactive) |
| CC(CSC(=O)c1ccccc1)C(=O)N1C[C@@H](Sc2ccccc2)C[C@H]1C(=O)O (stereo partly drawn) | 5.13% [at 15.8 µM] (inactive) |
| O=C(NCCO[N+](=O)[O-])c1cccnc1 | -7.77% [at 35.3 µM] (inactive) |
| CN(C)CCN(Cc1ccsc1)c1ccccn1 | -5.57% [at 35.3 µM] (inactive) |
| Nc1cc(C(=O)O)c(O)c(S(=O)(=O)O)c1 | -0.395% (inactive) |
| O=S(c1cc(Cl)cc(Cl)c1O)c1cc(Cl)cc(Cl)c1O | 11.2% [at 35.3 µM] (inactive) |
| COC(=O)c1ccc(I)cc1S(=O)(=O)NC(=O)Nc1nc(C)nc(OC)n1 | -0.278% (inactive) |
